Read-out in test [1]: Interleukin-8 (IL8), CXCL8 (gene 3576)
Put plainly: BSK_3C_IL8: BioMAP Diversity Plus: 3C Assay for Interleukin-8 (IL8) Biomarker Activity (AID 2283020). The settings on record: primary human endothelial cells (HUVEC); actives raise or lower the signal. The procedure, abridged:
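ELISA read-out of IL-8 from human umbilical vein endothelium, measured 24 h after chemical dosing. Activity is expressed relative to DMSO negative control, with both increases and decreases fitted.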

Read-out in test [2]: Monokine induced gamma interferon (MIG), CXCL9 (gene 4283)
As to the kind of experiment: BSK_3C_MIG: BioMAP Diversity Plus: 3C Assay for Monokine induced gamma interferon (MIG) Biomarker Activity (AID 2283021).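 As to AC50: MIG protein level measured by immunoassay in the treated endothelial cultures.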 The settings on record: primary human endothelial cells (HUVEC); actives raise or lower the signal. The procedure, abridged: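 Read-out is ELISA detection of MIG on human umbilical vein endothelial cells, taken 24 h after dosing. Gain or loss of signal was scored relative to DMSO controls using bidirectional curve fitting.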

In test [3] the target is human Vitamin D Receptor (VDR), VDR (gene 7421) (UniProt P11473). Put plainly: ATG_VDR_TRANS: Attagene TRANS-FACTORIAL HepG2 Assay for human Vitamin D Receptor (VDR) (AID 2283022; active = hit-call score of the fitted dose curve at least 0.9, where 1 is the maximum). The procedure, abridged: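 Steps: transfect HepG2 with GAL4-UAS-driven reporter constructs; dose compounds 24 h; isolate RNA, reverse-transcribe, PCR-amplify with 6-FAM-labelled primer extension and HpaI digestion; quantify fragments by capillary electrophoresis relative to DMSO.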
Sequence of human Vitamin D Receptor (VDR), VDR (gene 7421) (P11473 whole entry, looked up, the tested form may be a part): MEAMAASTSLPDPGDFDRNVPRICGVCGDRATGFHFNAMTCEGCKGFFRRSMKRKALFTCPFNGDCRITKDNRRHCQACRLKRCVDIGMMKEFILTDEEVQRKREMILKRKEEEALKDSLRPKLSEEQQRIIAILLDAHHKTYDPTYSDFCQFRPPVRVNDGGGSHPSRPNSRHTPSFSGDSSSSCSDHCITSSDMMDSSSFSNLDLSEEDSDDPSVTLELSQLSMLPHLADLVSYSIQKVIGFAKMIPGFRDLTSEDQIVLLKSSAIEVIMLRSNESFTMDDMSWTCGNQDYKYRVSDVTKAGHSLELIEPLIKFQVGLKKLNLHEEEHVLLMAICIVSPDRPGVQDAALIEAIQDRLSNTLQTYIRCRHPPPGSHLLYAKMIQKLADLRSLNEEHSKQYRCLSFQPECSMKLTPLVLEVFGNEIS

Test [4] in a line: BSK_3C_SRB: Viability Assessment in the BioMAP Diversity Plus: 3C Assay (AID 2283023).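 Also: fitted both ways against DMSO so a hit may be signal rise or drop.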 Conditions: primary human endothelial cells (HUVEC). The procedure, abridged: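 Absorbance at 560 nm of sulforhodamine B-stained (0.1%) total protein served as a cytotoxicity readout in human umbilical vein endothelial cells, 24 h after chemical treatment. Signal was fitted bidirectionally relative to DMSO.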

Read-out in test [5]: Matrix Metallopeptidase 1 (MMP1), MMP1 (gene 4312)
Put plainly: BSK_BE3C_MMP1: BioMAP Diversity Plus: BE3C Assay for Matrix Metallopeptidase 1 (MMP1) Biomarker Activity (AID 2283024). Conditions: primary human bronchial epithelial cells; actives raise or lower the signal. The procedure, abridged:
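Human bronchial epithelial cells (BE3C system) exposed to compound for 24 h; MMP1 then quantified by ELISA. Activity was fitted in both directions relative to DMSO.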

A short description of test [6]: BSK_3C_Vis: BioMAP Diversity Plus: 3C Assay for Morphology Visualization (AID 2283025).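 Also: fitted both ways so gain or loss versus DMSO counts.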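 As to AC50: light microscopy image of cell morphology used as background control.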 The settings on record: primary human endothelial cells (HUVEC). The procedure, abridged: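 Chemicals were added to primary human umbilical vein endothelium, cells were incubated 24 h, and morphology was then visualized by light microscopy. Gain or loss of signal was fitted bidirectionally relative to DMSO.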

Read-out in test [7]: Pselectin, SELP (gene 6403)
Put plainly: BSK_4H_Pselectin: BioMAP Diversity Plus: 4H Assay for Pselectin Biomarker Activity (AID 2283026). The settings on record: primary human endothelial cells (HUVEC); actives raise or lower the signal. The procedure, abridged: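 ELISA read-out of P-selectin on human umbilical vein endothelium after 24 h of dosing. Values derive from bidirectional fitting relative to DMSO. Parallel SRB protein staining flagged overt cytotoxicity.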

A short description of test [8]: BSK_4H_SRB: Viability Assessment in the BioMAP Diversity Plus: 4H Assay (AID 2283027).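 Also: cells exposed to compound for 24 h before staining.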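 As to AC50: curves fitted both ways versus DMSO so AC50 may be loss or gain.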 The settings on record: primary human endothelial cells (HUVEC). The procedure, abridged:
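Human umbilical vein endothelial cells were dosed with chemical and, after 24 h, fixed with 10% TCA, stained with 0.1% sulforhodamine B, and read at 560 nm to give total protein as a cytotoxicity measure. Bidirectional fitting relative to DMSO control.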

Test [9] in a line: BSK_BE3C_SRB: Viability Assessment in the BioMAP Diversity Plus: BE3C Assay (AID 2283028).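 As to AC50: fitted both ways so AC50 may mark signal gain or loss versus DMSO.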 The settings on record: primary human bronchial epithelial cells. The procedure, abridged: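 Cells (human bronchial epithelial, primary) are treated with chemicals, and after 24 h the parallel cultures are fixed in 10% TCA. These are then stained with 0.1% SRB and read at 560 nm. Gain or loss of signal is fitted relative to DMSO.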

Read-out in test [10]: Thrombomodulin, THBD (gene 7056)
As to the kind of experiment: BSK_3C_Thrombomodulin: BioMAP Diversity Plus: 3C Assay for Thrombomodulin Biomarker Activity (AID 2283029). Conditions: primary human endothelial cells (HUVEC); actives raise or lower the signal. The procedure, abridged: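 Read-out is ELISA of thrombomodulin on human umbilical vein endothelium 24 h after chemical dosing. Gain or loss of signal is scored relative to DMSO. Overt cytotoxicity is checked in parallel cultures by sulforhodamine B staining.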

Molecules are shown by their SMILES. Where “and” joins values, the source holds several entries; their conditions need not be identical. Equal entries are not always repeated. Records with an inconclusive call do not appear. The source holds several records for some structures; these can differ, active in one and inactive in another. Calls of active or inactive are those of the source. The calls were made as follows, unless noted: active = hit-call score of the fitted dose curve at least 0.9, where 1 is the maximum; inactive = score below 0.9.

`CCC(C)Nc1c([N+](=O)[O-])cc(C(C)(C)C)cc1[N+](=O)[O-]` (stereo not drawn): the result in test [1], in [2], in test [3] and in test [10] was inactive. Further, the half-maximal activity concentration (AC50) is 20.2 µM (active) in [4]; 11.1 µM (active) in test [5]; 39 µM (active) in test [6]; 20 µM (active) in [7]; 19.7 µM (active) in test [8]; 14.7 µM (active) in [9].
For the molecule `CCCN(CCOc1c(Cl)cc(Cl)cc1Cl)C(=O)n1ccnc1`, the outcome in test [1], in [2], in [5] and in [6] was inactive. Also, the half-maximal activity concentration (AC50) in [4] is 32 µM (active); in test [7] it was 33.8 µM (active); in test [8] it was 29.8 µM (active); in test [9], 28.9 µM (active); in test [10], 12 µM (active).
Consider `CC1(c2ccc(Oc3ccccc3)cc2)OC(=O)N(Nc2ccccc2)C1=O` (stereo not drawn), for which the half-maximal activity concentration (AC50) in [1] is 24 µM (active); in [2], 32.3 µM (active); in test [4] it was 28.5 µM (active); in test [6], 16.3 µM (active); in [7], 31.7 µM (active); in test [8], 20 µM (active). For the same molecule, the half-maximal activity concentration (AC50) in [9] is 27.5 µM (active). Moreover, the outcome in [5] and in [10] was inactive.
Turning to `ClC1C(Cl)C(Cl)C(Cl)C(Cl)C1Cl` (stereo not drawn), the result in [1], in test [2], in [4], in test [5], in test [6] and in test [7] was inactive. For the same molecule, the outcome in test [8], in [9] and in test [10] was inactive. The AC50 is 18.5 µM (active) and 28.3 µM (active) and 20 µM (active) in test [4]; 38.6 µM (active) in [6]; 5.2 µM (active) in test [7]; 20 µM (active) in test [8].
As for `COc1cc(OC)nc(NC(=O)NS(=O)(=O)c2cc(NC=O)ccc2C(=O)N(C)C)n1`, the outcome in test [1], in test [2], in test [4], in [5], in test [6] and in test [7] was inactive. Further, the result in test [8], in [9] and in test [10] was inactive.
With `CCc1ccc(C(=O)NN(C(=O)c2cc(C)cc(C)c2)C(C)(C)C)cc1`, the outcome in [1], in test [2], in [5], in [6], in test [7] and in test [10] was inactive. Moreover, the figures for the concentration at half-maximal activity (AC50) in test [4], in [8] and in test [9] were 11.8 µM (active), 17.7 µM (active) and 15.4 µM (active), respectively.
With `COc1nn(CSP(=S)(OC)OC)c(=O)s1`, the result in test [1], in test [2], in [4], in test [5], in [6] and in [7] was inactive. The outcome in test [8], in test [9] and in test [10] was inactive.
With `C#CCN1C(=O)COc2cc(F)c(N3C(=O)C4=C(CCCC4)C3=O)cc21`, the result in test [1], in test [2], in [3], in [4], in [5] and in [6] was inactive. In addition, the outcome in test [7], in [8], in test [9] and in test [10] was inactive.
With `O=[N+]([O-])c1c(Cl)c(Cl)c(Cl)c(Cl)c1Cl`, the result in [1], in test [2], in test [5], in test [7], in [8] and in [9] was inactive. In [10], the outcome was inactive. The AC50 in [4] is 30.9 µM (active); in [6] it was 37.5 µM (active).
Turning to `CCS(=O)(=O)c1cccnc1S(=O)(=O)NC(=O)Nc1nc(OC)cc(OC)n1`, the result in test [1], in test [2], in test [3], in test [4], in test [5] and in test [6] was inactive. For the same molecule, the result in test [7], in test [8], in test [9] and in test [10] was inactive.
On to `CCCN(CCC)c1c([N+](=O)[O-])cc(C(F)(F)F)cc1[N+](=O)[O-]`, for which the result in [1], in test [2], in test [5], in [8], in test [9] and in test [10] was inactive. The AC50 is 24.8 µM (active) in test [4], 13.7 µM (active) in [6] and 36.5 µM (active) in [7].
As to `CCOC1Oc2ccc(OS(C)(=O)=O)cc2C1(C)C` (stereo not drawn), the result in [1], in [2], in test [5], in test [6], in test [7] and in test [8] was inactive. For the same molecule, the result in [9] and in test [10] was inactive. For the same molecule, the AC50 in test [4] was 24.1 µM (active).
For `CNC(=O)Oc1cccc(N=CN(C)C)c1`, the result in [1], in [2], in test [4], in [5], in [7] and in [8] was inactive. The result in test [9] and in [10] was inactive. For the same molecule, the AC50 in test [6] was 39 µM (active).
`C[C@H]1[C@H](c2ccc(Cl)cc2)SC(=O)N1C(=O)NC1CCCCC1`: the half-maximal activity concentration (AC50) in test [1] was 20 µM (active); in test [4], 12.1 µM (active); in [5] it was 12.8 µM (active); in test [6], 15.2 µM (active); in test [8] it was 20 µM (active); in test [9] it was 15.7 µM (active). Moreover, the outcome in test [2], in [7] and in test [10] was inactive.

Source of the values: PubChem BioAssay (EPA / NIEHS).
